Results on 19 compounds are retold here after PubChem BioAssay.

A short description of experiment [1]: antimalarial activity against Dd2 strain (AID 2302;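 active means growth inhibition above 50% at the single 2 µM test dose, taken to imply half-maximal potency below 2 µM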;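 further: 0% = DMSO untreated growth and 100% = chloroquine plus artemisinin killed control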). To be noted: P. falciparum Dd2 in RBCs, LDH growth readout, 72 h; at 2 µM; stronger effect = higher value.
Experiment [2] is described as follows: HepG2 cytotoxicity, primary screen, cytotoxicity control for P. falciparum antimalarial project, cell-based, ATP luminescence (AID 2303;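 active means inhibition above 50%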;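 further: 0% = DMSO wells and 100% = digitonin-killed cells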). The settings on record: HepG2 viability, 24-48 h, at 10 µM, stronger effect = higher value.
Experiment [3] deals with L-lactate dehydrogenase (Plasmodium falciparum (isolate CDC / Honduras)) (UniProt Q27743). The experiment can be described thus: PfLDH activity inhibition – cell lysate, 3D7 strain, counter-screen for P. falciparum growth inhibition project (AID 2304).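 Further: 0% = vehicle and 100% = reference inhibitor.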 The settings on record: P. falciparum 3D7 crude extract, LDH APAD/NBT absorbance; at 2 µM; stronger effect = higher value.
Chain of L-lactate dehydrogenase (Plasmodium falciparum (isolate CDC / Honduras)) (Q27743 whole entry, looked up): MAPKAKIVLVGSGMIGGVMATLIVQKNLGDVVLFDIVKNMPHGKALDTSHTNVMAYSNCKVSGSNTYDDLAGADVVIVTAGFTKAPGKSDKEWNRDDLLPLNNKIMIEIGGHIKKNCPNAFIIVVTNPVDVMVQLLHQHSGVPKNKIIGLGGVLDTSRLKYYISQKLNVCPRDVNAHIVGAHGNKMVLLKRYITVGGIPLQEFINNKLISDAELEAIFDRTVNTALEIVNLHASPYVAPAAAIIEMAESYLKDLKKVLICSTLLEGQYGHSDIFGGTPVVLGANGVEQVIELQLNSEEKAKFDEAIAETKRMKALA
Experiment [4] in a line: inhibition of 3D7 malaria parasite growth – strain 3D7 (AID 2306).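 Further: 0% = DMSO wells and 100% = chloroquine plus artemisinin control wells.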 The settings on record: P. falciparum 3D7 erythrocytic growth, LDH absorbance, 72 h; at 2 µM; stronger effect = higher value.
The target in experiment [5] is Calcium-dependent protein kinase 1 (Plasmodium falciparum (isolate 3D7)) (UniProt P62344). In words: PfCDPK1 kinase inhibitors, biochemical, TCAMS library (AID 1159585; cut-off not given, nearly all actives have IC50 up to about 0.98 µM;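 further: inhibitors leave more ATP so luminescence rises with inhibition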). To be noted: recombinant PfCDPK1, Kinase-Glo ATP depletion luminescence.
Chain of Calcium-dependent protein kinase 1 (Plasmodium falciparum (isolate 3D7)) (P62344 whole entry, looked up): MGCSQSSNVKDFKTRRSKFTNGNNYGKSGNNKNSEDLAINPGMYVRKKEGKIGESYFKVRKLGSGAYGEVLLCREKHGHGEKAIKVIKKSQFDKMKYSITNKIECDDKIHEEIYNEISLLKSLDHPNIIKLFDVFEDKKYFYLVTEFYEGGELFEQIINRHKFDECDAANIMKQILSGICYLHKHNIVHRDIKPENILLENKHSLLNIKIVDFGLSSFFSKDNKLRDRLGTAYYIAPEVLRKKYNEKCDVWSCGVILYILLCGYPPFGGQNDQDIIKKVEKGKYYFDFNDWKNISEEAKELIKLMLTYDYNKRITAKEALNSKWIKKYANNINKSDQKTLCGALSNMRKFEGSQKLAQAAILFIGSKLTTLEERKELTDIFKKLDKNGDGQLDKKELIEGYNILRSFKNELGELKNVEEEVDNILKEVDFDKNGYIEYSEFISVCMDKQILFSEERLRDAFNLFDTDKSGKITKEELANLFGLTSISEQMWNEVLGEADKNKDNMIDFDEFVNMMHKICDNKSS
The target of experiment [6] is Plasmodium falciparum protein kinase 6 (PK6, PF3D7_1337100) (UniProt Q8IDW1). The experiment can be described thus: PfPK6 kinase inhibitors, biochemical, TCAMS library (AID 1159586). To be noted: recombinant PfPK6, Kinase-Glo ATP depletion luminescence.
Chain of Plasmodium falciparum protein kinase 6 (PK6, PF3D7_1337100) (Q8IDW1 1-305): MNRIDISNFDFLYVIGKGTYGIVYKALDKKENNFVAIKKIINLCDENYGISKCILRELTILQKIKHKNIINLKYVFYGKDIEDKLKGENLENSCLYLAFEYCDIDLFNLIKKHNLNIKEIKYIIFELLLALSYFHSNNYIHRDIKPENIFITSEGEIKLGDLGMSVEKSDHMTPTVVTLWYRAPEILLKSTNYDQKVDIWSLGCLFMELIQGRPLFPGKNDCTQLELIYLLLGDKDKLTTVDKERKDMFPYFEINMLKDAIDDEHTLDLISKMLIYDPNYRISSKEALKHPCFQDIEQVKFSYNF
Experiment [7] concerns the target Protein kinase 7 (PK7), Plasmodium falciparum 3D7 (PF3D7_0213400) (UniProt Q7YTF7). In words: inhibition of Plasmodium PK7 catalytic activity – biochemical, TCAMS antimalarial set, Kinase-Glo luminescence (AID 1159587). The settings on record: recombinant PfPK7, Kinase-Glo ATP depletion luminescence.
For experiment [8], the target named is Calcium-dependent protein kinase 4 (Plasmodium falciparum (isolate 3D7)) (UniProt Q8IBS5). The experiment can be described thus: PfCDPK4 kinase inhibitors, biochemical, TCAMS library (AID 1159588; cut-off not given, nearly all actives have IC50 up to about 0.91 µM). To be noted: recombinant PfCDPK4, Kinase-Glo ATP depletion luminescence.
Chain of Calcium-dependent protein kinase 4 (Plasmodium falciparum (isolate 3D7)) (Q8IBS5 whole entry, looked up): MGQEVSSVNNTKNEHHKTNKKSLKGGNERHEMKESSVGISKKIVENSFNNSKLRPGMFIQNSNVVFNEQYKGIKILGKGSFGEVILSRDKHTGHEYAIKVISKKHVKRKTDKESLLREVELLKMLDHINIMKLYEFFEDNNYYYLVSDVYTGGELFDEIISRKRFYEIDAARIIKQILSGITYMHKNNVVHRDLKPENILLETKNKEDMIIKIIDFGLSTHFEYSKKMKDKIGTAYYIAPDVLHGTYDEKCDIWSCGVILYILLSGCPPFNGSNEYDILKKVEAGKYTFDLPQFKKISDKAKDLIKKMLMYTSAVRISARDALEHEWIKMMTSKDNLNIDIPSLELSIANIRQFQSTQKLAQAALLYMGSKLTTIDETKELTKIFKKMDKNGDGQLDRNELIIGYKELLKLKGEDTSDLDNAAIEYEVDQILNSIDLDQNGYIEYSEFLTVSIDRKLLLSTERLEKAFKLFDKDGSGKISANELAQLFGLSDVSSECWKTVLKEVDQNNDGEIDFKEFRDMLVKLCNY

Values without a mark were called inactive. For some assays here: Potency and affinity values are given separately. Calls of active or inactive are those of the source. Unless noted, how the calls were made is not given here.

Chain of Protein kinase 7 (PK7), Plasmodium falciparum 3D7 (PF3D7_0213400) (Q7YTF7 1-343): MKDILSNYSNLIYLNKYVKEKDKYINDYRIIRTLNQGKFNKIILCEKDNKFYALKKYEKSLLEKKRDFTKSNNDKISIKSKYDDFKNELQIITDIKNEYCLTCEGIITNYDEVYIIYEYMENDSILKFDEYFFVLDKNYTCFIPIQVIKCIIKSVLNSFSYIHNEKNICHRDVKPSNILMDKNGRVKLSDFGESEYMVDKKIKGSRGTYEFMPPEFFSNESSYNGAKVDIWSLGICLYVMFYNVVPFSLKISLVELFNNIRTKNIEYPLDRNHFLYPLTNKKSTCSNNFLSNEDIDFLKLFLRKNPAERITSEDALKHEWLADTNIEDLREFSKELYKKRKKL

`O=C(Nc1ccc2c(c1)CCN2C1CCN(Cc2csc3ccccc23)C1)c1ccco1` (configuration not stated): the growth inhibition in experiment [1] and in experiment [4] was 95% (active) each time. Moreover, the inhibition was -5% in experiment [2] and -2% in experiment [3]. For the same compound, the outcome in experiment [5], in experiment [6], in experiment [7] and in experiment [8] was inactive.
`O=C(c1ccc(Cl)cc1)N1CCCC(C(=O)N(Cc2nnc(-c3ccccc3Cl)o2)C2CC2)C1` (configuration not stated): the values for the growth inhibition in experiment [1] and in experiment [4] were 96% (active) and 95% (active), respectively. The inhibition in experiment [2] is 10%; in experiment [3], 0%. Besides, the result in experiment [5], in experiment [6], in experiment [7] and in experiment [8] was inactive.
In the case of `CCCNC(=O)c1ccnc(-c2ccc(CNC3Cc4ccccc4C3)cc2)c1`, the growth inhibition is 21% in experiment [1] and 92% (active) in experiment [4]. Also, the inhibition in experiment [2] was 24%; in experiment [3], -3%. Besides, the outcome in experiment [5], in experiment [6], in experiment [7] and in experiment [8] was inactive.
For `CCN(CC)CCN(Cc1ccc(-c2ccc(C(F)(F)F)cc2)cc1)C(=O)Cn1c(CCc2ccc(F)c(F)c2F)nc(=O)c2cccnc21`, the growth inhibition in experiment [1] was 20%; in experiment [4], 89% (active). Moreover, the inhibition in experiment [2] was 29%; in experiment [3], -3%. Moreover, the outcome in experiment [5], in experiment [6], in experiment [7] and in experiment [8] was inactive.
Turning to `COc1cc(NCCCNC(=O)c2ccc(Cl)c(Cl)c2)nc2ccccc12`, the results for the growth inhibition in experiment [1] and in experiment [4] were 101% (active) and 99% (active), respectively. Besides, the inhibition in experiment [2] was 48%; in experiment [3], 5%. Also, the outcome in experiment [5], in experiment [6], in experiment [7] and in experiment [8] was inactive.
Take `CN(CCC(CCN1CCC(c2c[nH]c3ccccc23)CC1)c1ccccc1)C(=O)Nc1ccc(Cl)c(Cl)c1` (configuration not stated): the growth inhibition was 21% in experiment [1] and 91% (active) in experiment [4]. Also, the inhibition in experiment [2] was 50% (active); in experiment [3], 3%. Besides, the result in experiment [5], in experiment [6], in experiment [7] and in experiment [8] was inactive.
On to `CN(C)CCCNCc1ccc(-c2ccc(F)c(Cl)c2)o1`, for which the growth inhibition in experiment [1] is 69% (active); in experiment [4], 93% (active). Also, the inhibition in experiment [2] is 29%; in experiment [3], -7%. Also, the result in experiment [5], in experiment [6], in experiment [7] and in experiment [8] was inactive.
With `CCCC[C@H](NC(=O)O[C@H](COc1ccc(OCc2ccccc2)cc1)C(C)(C)C)C(=O)C(=O)Nc1ccn[nH]1`, the growth inhibition in experiment [1] was 71% (active); in experiment [4], 88% (active). The figures for the inhibition in experiment [2] and in experiment [3] were 21% and -1%, respectively. Further, the result in experiment [5], in experiment [6], in experiment [7] and in experiment [8] was inactive.
Turning to `CCc1ccc(N2C(=O)C3C(Cc4ccc(OC(C)(C)C)cc4)NC4(C(=O)N(Cc5ccccc5)c5ccc(F)cc54)C3C2=O)cc1` (configuration not stated), the growth inhibition was 49% in experiment [1] and 96% (active) in experiment [4]. The inhibition was 9% in experiment [2] and -10% in experiment [3]. In addition, the result in experiment [5], in experiment [6], in experiment [7] and in experiment [8] was inactive.
For the compound `O=C(Nc1ccc(Cl)c(Cl)c1)N[C@H]1CCN(CCCCCNC(=O)[C@@H]2C[C@H]2c2ccc(Cl)c(Cl)c2)C1`, the growth inhibition in experiment [1] is 8%; in experiment [4] it was 93% (active). Also, the inhibition was 42% in experiment [2] and 3% in experiment [3]. For the same compound, the result in experiment [5], in experiment [6], in experiment [7] and in experiment [8] was inactive.
As for `O=C(Nc1ccccc1)N1CCOC(CCN2CCC(F)(F)CC2)(c2ccc(Cl)c(Cl)c2)C1` (configuration not stated), the growth inhibition in experiment [1] is 100% (active); in experiment [4], 102% (active). Moreover, the inhibition was 20% in experiment [2] and 3% in experiment [3]. Further, the outcome in experiment [5], in experiment [6], in experiment [7] and in experiment [8] was inactive.
For the compound `O=C(Cc1cccc(OCCCN(Cc2cccc(C(F)(F)F)c2Cl)CC(c2ccccc2)c2ccccc2)c1)NCc1ccco1`, the growth inhibition was 84% (active) in experiment [1] and 94% (active) in experiment [4]. For the same compound, the inhibition in experiment [2] is 2%; in experiment [3] it was -6%. Also, the result in experiment [5], in experiment [6], in experiment [7] and in experiment [8] was inactive.
Turning to `O=C(Nc1ccc(Cn2ncc(N3CCCNCC3)c(Cl)c2=O)cc1)Nc1cccc(SC(F)(F)F)c1`, the growth inhibition in experiment [1] is 33%; in experiment [4] it was 92% (active). Also, the inhibition in experiment [2] was 12%; in experiment [3], 4%. In addition, the outcome in experiment [5], in experiment [6], in experiment [7] and in experiment [8] was inactive.
Turning to `Cc1ccc(C(=O)N2CCc3cc4nccc(N5CCN6CCC[C@H]6C5)c4cc32)cc1`, the growth inhibition is 13% in experiment [1] and 95% (active) in experiment [4]. For the same compound, the inhibition in experiment [2] was 5%; in experiment [3], -5%. Besides, the result in experiment [5], in experiment [6], in experiment [7] and in experiment [8] was inactive.
Turning to `CNS(=O)(=O)c1ccc(NC(=O)c2cc(-c3cccnc3)nc3ccc(Br)cc23)cc1`, the growth inhibition in experiment [1] is 55% (active); in experiment [4], 101% (active). For the same compound, the inhibition in experiment [2] was 9%; in experiment [3] it was 5%. For the same compound, the outcome in experiment [5], in experiment [6], in experiment [7] and in experiment [8] was inactive.
`CCc1cc2c3c(N)nc(N)nc3ccc2n1CC`: the growth inhibition in experiment [1] is -2%; in experiment [4], 93% (active). The results for the inhibition in experiment [2] and in experiment [3] were 62% (active) and -1%, respectively. For the same compound, the result in experiment [5], in experiment [6], in experiment [7] and in experiment [8] was inactive.
Take `COc1ccc(CNC(=O)NC2CCN(c3ccnc(Nc4ccc(F)cc4)n3)C2)cc1` (configuration not stated): the growth inhibition in experiment [1] was 78% (active); in experiment [4] it was 91% (active). Also, the inhibition is 4% in experiment [2] and -2% in experiment [3]. In addition, the outcome in experiment [5], in experiment [6], in experiment [7] and in experiment [8] was inactive.
For `Fc1ccc2nc(-c3cccc(-c4cccc(CNCc5ccccc5)c4)c3)[nH]c2c1`, the figures for the growth inhibition in experiment [1] and in experiment [4] were 52% (active) and 102% (active), respectively. Moreover, the inhibition in experiment [2] was 24%; in experiment [3], -9%. Further, the result in experiment [5], in experiment [6], in experiment [7] and in experiment [8] was inactive.
`c1ccc2c(Nc3ccc(Oc4ccc(Nc5c6ccccc6nc6ccccc56)cc4)cc3)c3ccccc3nc2c1`: the growth inhibition in experiment [1] is 99% (active); in experiment [4], 101% (active). Moreover, the inhibition in experiment [2] is 21%; in experiment [3] it was -2%. Also, the outcome in experiment [5], in experiment [6], in experiment [7] and in experiment [8] was inactive.
